Rows were chosen to be rich in hits. Some 3.3% of all compounds tested hit in one or more screens of this group.
NCF1 inh: p47phox (human) inhibition. inhibition, % at 24.7 µM. p47phox/p22phox peptide binding, fluorescence polarization, 2 h. P14598. hit rate 0.53% among 220,000;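 note: 0% = p47phox with labelled peptide and 100% = labelled peptide alone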
Mcl1-Noxa inh: disrupts binding of human Mcl-1 to Noxa peptide | Q07820 | TR-FRET Mcl-1/Noxa peptide binding, 2 h | inhibition, % at 21.7 µM | hit rate 1.5% among 220,000 | AID 1022;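 active = compounds that cut the protein-peptide binding signal by more than 50% relative to plate controls in a single-dose test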;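 note: His-tagged Mcl-1 with rhodamine Noxa BH3 peptide and terbium anti-His antibody; 0% = Mcl-1 plus Noxa peptide wells and 100% = peptide-only wells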
Target sequence (Q07820 whole entry, looked up): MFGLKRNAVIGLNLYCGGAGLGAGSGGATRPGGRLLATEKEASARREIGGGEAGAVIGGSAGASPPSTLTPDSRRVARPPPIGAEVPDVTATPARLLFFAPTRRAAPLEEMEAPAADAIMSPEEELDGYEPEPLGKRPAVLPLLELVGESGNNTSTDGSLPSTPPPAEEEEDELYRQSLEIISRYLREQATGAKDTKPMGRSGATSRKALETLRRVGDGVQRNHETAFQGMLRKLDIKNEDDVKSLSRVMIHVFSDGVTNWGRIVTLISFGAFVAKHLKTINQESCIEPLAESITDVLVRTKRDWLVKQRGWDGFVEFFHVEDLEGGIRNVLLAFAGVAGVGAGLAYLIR
Bim-Mcl-1: inhibitors of Bim-Mcl-1 interaction, human; hit rate 0.1% among 190,000; Bead-based flow cytometry, Bim peptide-Mcl-1 binding; inhibition, % at 10 µM; Q07820; in the data active = inhibition above about 40%;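 note: 0% = no compound tracer wells and 100% = peptide blocker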
Mcl1-Bid inh: disrupts binding of human Mcl-1 to Bid peptide. Q07820. inhibition, % at 21.7 µM. AID 1021. TR-FRET Mcl-1/Bid-Dy647 peptide binding, 1536-well. hit rate 0.97% among 220,000;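 active = compounds that cut the binding signal by more than half at the single screening dose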;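 note: His-tagged Mcl-1 with europium anti-His antibody binding Bid BH3 peptide; 0% = Mcl-1 plus peptide wells and 100% = peptide-only wells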
14-3-3 Bad PPI: disrupts binding of bovine 14-3-3 zeta to phospho-Bad peptide; P63103; inhibition, % at 21.7 µM; TR-FRET 14-3-3zeta/Dy647-pBad peptide displacement, 1 h; AID 781; hit rate 0.71% among 220,000;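 active = inhibition above about 70%, limit read from the data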;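 note: 0% = full 14-3-3 plus peptide FRET controls and 100% = background without 14-3-3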
Target sequence (P63103 whole entry, looked up): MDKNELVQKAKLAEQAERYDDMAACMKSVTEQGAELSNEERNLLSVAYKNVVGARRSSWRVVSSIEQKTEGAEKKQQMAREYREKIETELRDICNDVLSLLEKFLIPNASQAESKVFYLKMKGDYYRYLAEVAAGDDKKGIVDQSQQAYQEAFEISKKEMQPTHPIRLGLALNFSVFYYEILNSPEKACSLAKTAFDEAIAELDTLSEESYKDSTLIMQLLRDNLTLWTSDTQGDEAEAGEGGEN
eIF4E-4G inh: inhibitors of eIF4E and eIF4G interaction in translation initiation | P63073+Q04637 | TR-FRET eIF4E-eIF4GI(517-606) binding, 2 h | inhibition, % at 21.7 µM | hit rate 0.37% among 220,000 | AID 782;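 note: 0% = full FRET control wells and 100% = background wells lacking eIF4GI fragment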
The depositor's hits bear a star; · = no result shown; [ ] = another dose, or the depositor's remark.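 Rule for the calls, unless noted: active = inhibition above about 30% (limit read from the data); inactive = the rest.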

SMILES	NCF1 inh	Mcl1-Noxa inh	Bim-Mcl-1	Mcl1-Bid inh	14-3-3 Bad PPI	eIF4E-4G inh
N=c1n(CC(=O)c2cccc([N+](=O)[O-])c2)c2ccccc2n1Cc1ccccc1	-4.6	22.1	-6.0	-5.6	-7.3	0.0
COc1cccc(/C=N/n2c(N)c(S(=O)(=O)c3cccs3)c3nc4ccccc4nc32)c1	-18.0	-30.7	6.0	11.7	12.7	-19.2
COC(=O)c1ccc(C)c(NC(=O)CCNC(=O)c2ccc([N+](=O)[O-])cc2)c1	-2.3	15.1	46.0*	-10.9	0.1	4.3
Cc1cccc(-n2c(=O)c3c4c(sc3n3c(=S)[nH]nc23)CCC4)c1	2.8	9.0	7.0	-48.5	-3.8	31.6*
Oc1c(/C=C/C=C/C=Nc2ccccc2)sc(=S)n1Cc1ccccc1	-28.2	32.5	·	-94.3	-4.4	-2.7
CCCCCCN1C=C/C(=C\C=C(C#N)C#N)c2ccccc21	127.8*	-25.3	2.0	-42.0	-5.0	-2.4
CS(=O)(=O)C1=NSC2=NC(=O)/C(=C\c3cccn3-c3ccccc3Cl)C(=N)N21	-91.1	88.9*	1.0	-8.5	3.8	16.3
c1coc(-c2nc3ccccc3nc2-c2ccco2)c1	0.7	84.8*	9.0	-39.0	·	·
O=c1cc(CO)oc(C(Nc2ccccn2)c2ccc(F)cc2)c1O (centres undefined)	-0.6	62.1*	0.0	52.4*	11.7	7.4
CCCCC1=NN2CCS(=O)(=O)N=C2S1	-17.6	-0.1	0.0	-11.2	-5.6	-3.7
Cc1cc(C)cc(NC(=O)c2c(C)nc3ccccn23)c1	2.2	-16.6	-1.0	-16.4	-14.0	1.1
Cc1cc(C)nc(SCc2nnc(SCC(=O)Nc3cc(C(F)(F)F)ccc3Cl)o2)n1	-6.1	-17.7	2.0	-12.1	-7.6	7.8
CCOc1ccc(NC(=O)c2ccc(OC)cc2)cc1	-0.4	8.3	-2.0	-6.4	22.4	7.0
COc1ccc(CC(=O)NCc2nnc(SCC(=O)Nc3nccs3)n2-c2ccccc2)cc1	-10.4	-5.4	1.0	-24.2	5.5	-0.5
CCOc1ccc(N2C(=O)S/C(=C\c3cc(OC)c(OC)c(OC)c3)C2=O)cc1	0.9	8.9	·	-8.7	1.1	-4.7
COc1ccc(/C=C/C(=O)NC(=S)Nc2cc([N+](=O)[O-])ccc2O)cc1OC	-56.5	92.8*	0.0	13.2	49.2	5.6
CNS(=O)(=O)c1cccc(C(=O)OCC(=O)N2c3ccccc3CC2C)c1 (centres undefined)	-8.3	9.2	0.0	-4.0	-3.9	-0.2
COC(=O)CSc1nc(N)nc(C)c1Cl	5.4	-21.1	6.0	-11.8	-3.1	1.5
CCOc1cc(N2CCOCC2)c(OCC)cc1NC(=O)c1ccc(OC(C)C)cc1	-1.1	7.7	-1.0	-37.7	-23.1	5.3
Cc1ccc(-n2c(=O)c3c4c(sc3n3c(=S)[nH]nc23)CCC4)cc1	-3.3	16.7	·	-44.3	-4.3	25.9
O=C(Nc1nnc(-c2ccccc2F)s1)c1cccnc1	73.0*	5.8	-3.0	1.7	-9.9	1.2
COc1cccc(-n2c(C)cc(/C=C3/C(=N)N4C(=NC3=O)SN=C4S(C)(=O)=O)c2C)c1	-49.2	32.5	2.0	-16.9	-19.2	7.6
O=C1CCCC(O)=C1C1C2=C(CCCC2=O)OC2=C1C(=O)CCC2	1.3	5.8	-1.0	-15.7	-9.6	-0.3
CN(C)CC(C)(C)CN=Cc1c(O)[nH]c2ccccc12	88.2*	9.2	·	-33.7	-13.3	-2.6
CNS(=O)(=O)c1cccc(C(=O)OCC(=O)N2CCc3ccccc3C2)c1	30.1*	22.8	0.0	-4.4	4.3	-1.0
SMILES	NCF1 inh	Mcl1-Noxa inh	Bim-Mcl-1	Mcl1-Bid inh	14-3-3 Bad PPI	eIF4E-4G inh
CNCc1ccccc1Sc1cc(O)ccc1O	4.8	99.3*	-2.0	39.8	57.4	47.5*[fluorescence artefact?]
O=C(Cc1ccc([N+](=O)[O-])cc1)NCc1ccccn1	-2.5	69.0*	3.0	20.5	10.0	0.5
N/C(CS(=O)(=O)c1ccc(F)cc1)=N\O	-1.1	-5.7	·	77.9*	1.3	-1.7
COc1ccc(N=c2oc3cc(O)ccc3cc2C(=O)Nc2ccccn2)cc1OC	-14.3	52.9*	4.0	5.3	18.1	8.0
S=c1[nH]nc(-c2ccco2)n1/N=C/c1ccc(Cl)cc1	25.8	27.1	0.0	-5.2	-9.0	33.5*
COc1ccc(S(=O)(=O)N2CCN(C(=O)Cc3cccs3)CC2)cc1	3.3	10.3	-4.0	4.2	-2.7	-5.3
Cc1cccc(N=Cc2[nH]c3ccc(Br)c(Cl)c3c2O)c1	-29.8	62.0*	-3.0	23.9	49.0	17.1
O=C(Nc1ccc2nc3ccccc3nc2c1)c1ccccc1	2.2	81.4*	7.0	33.0	3.6	-5.4
Cn1c(-c2ccc(F)cc2)cnc1NCc1ccccc1	-7.2	9.3	0.0	-5.5	54.1	2.3
Cc1ccc(-c2nnnn2C2C/C(=N\NC(N)=S)C3OCC2O3)cc1 (centres undefined)	-1.1	14.2	-1.0	-53.7	-9.3	-3.3
O=[N+]([O-])c1cc(/C=N\Nc2nccs2)ccc1O	-10.1	100.5*	1.0	60.5*	74.8*[fluorescence artefact?]	49.4*[fluorescence artefact?]
CC(C)CC(=O)Nc1ncc([N+](=O)[O-])s1	-10.6	50.1	·	-26.5	7.8	-0.8
COCCN1Cc2cccc(C(=O)Nc3ccc(C)cc3)c2C1=O	8.4	16.3	-2.0	-45.7	1.5	0.7
COc1ccc(CC(=O)Nc2ccc(-c3nnc(-c4ccccc4)o3)cc2)cc1OC	-12.7	9.6	0.0	-43.3	55.4	32.9*
O=C(CCNC(=O)c1ccccc1Cl)Nc1nccs1	-3.8	8.9	-2.0	-15.1	-18.1	-1.9
O=C(NC(=S)Nc1ccccc1F)c1ccc(Br)o1	-8.5	5.5	-1.0	-23.1	-6.8	1.7
N=C(N)SCc1cn(-c2ccccc2)nc1-c1ccc(Br)cc1	54.3*	20.3	1.0	-18.5	75.1*	12.6
C=CCn1c(O)c(C2=c3ccccc3=NC2=O)s/c1=N/c1nccs1	4.7	47.6	0.0	55.7*	17.1	2.3
C=C(C(=O)c1ccccc1)C(C)C(=C)C(=O)c1ccccc1	-7.3	16.8	2.0	-2.2	-13.0	4.2
CCOc1ccccc1OCCOCCN1CCN(Cc2ccccc2)CC1	39.7*	17.3	4.0	31.0	84.2*	3.3
c1coc(Cn2nnnc2CN2CCN(C3CCCC3)CC2)c1	-3.6	32.3	-3.0	19.1	79.1*	15.4
O=C(OCc1cncs1)c1ccccc1	-11.9	12.7	0.0	-24.4	-9.9	-1.0
CCOc1ccccc1Nc1nc(-c2sc(NC(=O)c3ccccc3)nc2C)cs1	-13.3	31.3	-1.0	-45.8	40.2	-16.5
Cc1ccc(S(=O)(=O)CC(N)=O)cc1	-3.8	-5.7	-2.0	0.9	1.1	-9.0
O=C(CC1Sc2ccccc2NC1=O)OCc1cc(=O)oc2cc(O)ccc12 (centres undefined)	-59.7	95.0*	-2.0	-95.9	-14.5	15.1
COc1ccc(CNC(=O)CCSCc2ccccc2C)cc1	-4.2	12.3	-3.0	-7.2	-5.9	19.0
